Each sequence was assayed against CRX (Homo sapiens, UniProt O43186 26-111) (assay: PBM; 200 nM protein, PBS). Details: dsDNA, one strand shown.
Chain of CRX (O43186 26-111): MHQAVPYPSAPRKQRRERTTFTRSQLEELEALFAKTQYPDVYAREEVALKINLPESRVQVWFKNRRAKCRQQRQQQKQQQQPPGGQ

In order of rising binding signal:
1. CCTCTGAC  7.95 upbm affinity estimate (log intensity, higher = more binding, comparable within an allelic series)
2. CGCTGCCG  8.07 upbm affinity estimate (log intensity, higher = more binding, comparable within an allelic series)
3. CCGGTGCG  8.15 upbm affinity estimate (log intensity, higher = more binding, comparable within an allelic series)
4. GCGCACGC  8.22 upbm affinity estimate (log intensity, higher = more binding, comparable within an allelic series)
5. GACAACCA  8.34 upbm affinity estimate (log intensity, higher = more binding, comparable within an allelic series)
6. ACCTCCCA  8.37 upbm affinity estimate (log intensity, higher = more binding, comparable within an allelic series)
7. AACTTTAA  10.5 upbm affinity estimate (log intensity, higher = more binding, comparable within an allelic series)
8. AGTTAATC  12.7 upbm affinity estimate (log intensity, higher = more binding, comparable within an allelic series)
9. ATAGATTA  12.7 upbm affinity estimate (log intensity, higher = more binding, comparable within an allelic series)
10. GGCTTAAC  12.7 upbm affinity estimate (log intensity, higher = more binding, comparable within an allelic series)
11. GAAGATTA  12.8 upbm affinity estimate (log intensity, higher = more binding, comparable within an allelic series)
12. AGATTAAT  12.9 upbm affinity estimate (log intensity, higher = more binding, comparable within an allelic series)
13. AGGATTAC  13.1 upbm affinity estimate (log intensity, higher = more binding, comparable within an allelic series)
14. ATAATCTC  13.1 upbm affinity estimate (log intensity, higher = more binding, comparable within an allelic series)
15. AGATTAAG  13.1 upbm affinity estimate (log intensity, higher = more binding, comparable within an allelic series)
16. CTGGATTA  13.1 upbm affinity estimate (log intensity, higher = more binding, comparable within an allelic series)
17. AGAGATTA  13.1 upbm affinity estimate (log intensity, higher = more binding, comparable within an allelic series)
18. GATTAAGC  13.1 upbm affinity estimate (log intensity, higher = more binding, comparable within an allelic series)
19. GAGATTAA  13.1 upbm affinity estimate (log intensity, higher = more binding, comparable within an allelic series)
20. GGGATTAC  13.2 upbm affinity estimate (log intensity, higher = more binding, comparable within an allelic series)
21. AGATTATC  13.2 upbm affinity estimate (log intensity, higher = more binding, comparable within an allelic series)
22. GGAGATTA  13.2 upbm affinity estimate (log intensity, higher = more binding, comparable within an allelic series)
23. ATAATCCA  13.2 upbm affinity estimate (log intensity, higher = more binding, comparable within an allelic series)
24. CGTAATCC  13.2 upbm affinity estimate (log intensity, higher = more binding, comparable within an allelic series)
25. GGATTACC  13.3 upbm affinity estimate (log intensity, higher = more binding, comparable within an allelic series)
26. TGGATTAA  13.4 upbm affinity estimate (log intensity, higher = more binding, comparable within an allelic series)
27. CGGGATTA  13.4 upbm affinity estimate (log intensity, higher = more binding, comparable within an allelic series)
28. TAATCCTA  13.4 upbm affinity estimate (log intensity, higher = more binding, comparable within an allelic series)
29. TAATCCCA  13.4 upbm affinity estimate (log intensity, higher = more binding, comparable within an allelic series)
30. AAGGATTA  13.4 upbm affinity estimate (log intensity, higher = more binding, comparable within an allelic series)
31. ATAATCCC  13.5 upbm affinity estimate (log intensity, higher = more binding, comparable within an allelic series)
32. CTAATCCC  13.5 upbm affinity estimate (log intensity, higher = more binding, comparable within an allelic series)
33. CCTAATCC  13.5 upbm affinity estimate (log intensity, higher = more binding, comparable within an allelic series)
34. ACGGATTA  13.5 upbm affinity estimate (log intensity, higher = more binding, comparable within an allelic series)
35. GGATTAAA  13.5 upbm affinity estimate (log intensity, higher = more binding, comparable within an allelic series)
36. GAGGATTA  13.5 upbm affinity estimate (log intensity, higher = more binding, comparable within an allelic series)
37. AGGATTAA  13.6 upbm affinity estimate (log intensity, higher = more binding, comparable within an allelic series)
38. AGGGATTA  13.6 upbm affinity estimate (log intensity, higher = more binding, comparable within an allelic series)
39. CGGATTAA  13.7 upbm affinity estimate (log intensity, higher = more binding, comparable within an allelic series)
40. ATAATCCG  13.7 upbm affinity estimate (log intensity, higher = more binding, comparable within an allelic series)

Reference: PMC11006913
